Only some compounds are listed: those with a hit (about 6.3% of all), similar ones and a draw of the others.
Gal4-VP16 FLuc: VP16 counterscreen qHTS for inhibitors of ROR gamma transcriptional activity | Potency, µM (top dose mostly 53.6 µM), for inactives: at the top dose activity, negative = inhibition, actives largely listed as inhibitors | actives 3.5% (n = 310,000) | Drosophila S2 Gal4-VP16 UAS-luciferase, luminescence, 20 h;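 note: Gal4-VP16 expression switched on by copper sulfate through the metallothionein promoter; % is set by controls: 0 for no effect and ±100 for the full control effect; nearly all actives have a fitted effect of over 50% in size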
HepG2 tox: qHTS for Inhibitors of TGF-b: Cytotox Counterscreen. HepG2 CAGA-GFP viability, ATP luminescence, 18 h. Potency, µM (titrated, usually from 46.1 µM), without a hit: at the top dose activity change, negative = cytotoxicity, actives largely listed as cytotoxic. actives 0.76% (n = 410,000)
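HepG2 CAGA-GFP cells (1000/well, DMEM with 1% FBS) received compound, then TGF-beta at 500 pg/mL final, and were incubated 18 hours at 37 degrees C. Viability was read by CellTiter-Glo luminescence. Media-only wells were set as complete cell-killing and DMSO as no toxicity.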
RORgamma inh: qHTS for inhibitors of ROR gamma transcriptional activity; Nuclear receptor ROR-gamma (Mus musculus), P51450; actives 5.4% (n = 310,000); Drosophila S2 Gal4-RORgamma UAS-luciferase reporter, 20 h; Potency, µM (series often up to 53.6 µM), for inactives: at the top dose activity change, negative = inhibition, hits mostly inhibitors; note: % is set by controls: 0 for no effect and ±100 for the full control effect; nearly all actives have a fitted effect of over 60% in size
Target sequence (P51450 whole entry, looked up, the tested form may be a part): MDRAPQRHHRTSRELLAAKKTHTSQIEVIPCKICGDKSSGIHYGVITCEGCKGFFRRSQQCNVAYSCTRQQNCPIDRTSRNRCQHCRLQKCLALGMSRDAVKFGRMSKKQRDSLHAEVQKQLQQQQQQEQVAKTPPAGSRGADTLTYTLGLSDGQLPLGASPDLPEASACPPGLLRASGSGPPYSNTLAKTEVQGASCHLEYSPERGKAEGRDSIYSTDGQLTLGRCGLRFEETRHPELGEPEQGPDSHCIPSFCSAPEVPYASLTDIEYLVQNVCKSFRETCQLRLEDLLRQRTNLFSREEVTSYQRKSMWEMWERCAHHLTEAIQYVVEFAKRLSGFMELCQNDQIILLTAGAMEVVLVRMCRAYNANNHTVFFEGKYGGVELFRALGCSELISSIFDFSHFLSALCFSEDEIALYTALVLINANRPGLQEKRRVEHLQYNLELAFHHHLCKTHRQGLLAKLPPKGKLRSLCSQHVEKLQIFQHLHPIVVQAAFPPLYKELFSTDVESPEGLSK
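Luciferase reporter read in Schneider cells carrying Gal4-RORγ (mouse) and UAS-Photinus luciferase; cells given compound 1 h before 700 uM copper sulfate induction, then incubated 20 h at ambient temperature.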
TGFb inhibitor: qHTS for Inhibitors of TGF-b. AID 588855, 2011. HepG2 CAGA-GFP TGF-b/SMAD3 reporter, GFP fluorescence, 18 h; TGF-beta stimulated, 500 pg/mL final. Potency, µM (highest dose often 46.1 µM), for the others: at the top dose activity, negative = inhibition, most hits filed as inhibitors. actives 1.2% (n = 410,000); note: % is set by controls: 0 for no effect and ±100 for the full control effect; nearly all actives have a fitted effect of over 65% in size
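Cell-based qHTS in HEPG2 carrying a CAGA-GFP Smad reporter; compounds added before 500 pg/mL final TGF-beta, 18 h incubation at 37 degrees C, GFP fluorescence quantified per cell by imaging cytometry.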
ATXN viability: Viability Counterscreen for Primary qHTS for Inhibitors of ATXN expression. S2 cells (HEK-293 line with an ATXN2-luciferase reporter) viability, CellTiter-Fluor protease fluorescence, 24 h. Potency, µM (series often up to 56.7 µM), hits mostly cytotoxic. actives 0.49% (n = 400,000). AID 651635, 2014; note: nearly all actives have a fitted effect of over 40% in size
ATXN2 expr inh: Primary qHTS for Inhibitors of ATXN expression | HEK-293 ATXN2-luciferase reporter, luminescence, 24 h | Potency, µM (top dose mostly 57 µM), without a hit: top-dose activity change, negative = inhibition, actives largely listed as inhibitors | actives 0.72% (n = 360,000) | AID 1745845, 2022; note: % is set by controls: 0 for no effect and ±100 for the full control effect; nearly all actives have a fitted effect of over 55% in size
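qHTS (up to 57 uM final) was run with 24 h compound exposure of reporter cells at 37 °C. Each well was multiplexed: SteadyGlo luminescence measured ATXN2-luciferase expression after a fluorogenic Gly-Phe-AFC viability readout (25 uM final).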
Active calls of the source: *; i = inactive; ? = inconclusive; nt = not tested or not shown; [ ] = dose if it differs, or a comment. Calls come from the whole dose curve; as a rule, active = well fitted curve in the direction sought with a large enough effect; inconclusive = small, poorly fitted or top-dose-only effect, or another doubt; inactive = no such curve, though single readings can be large; an effect the other way counts as inactive or inconclusive. Potency is the fitted concentration of half-maximal effect.

SMILES	Gal4-VP16 FLuc	HepG2 tox	RORgamma inh	TGFb inhibitor	ATXN viability	ATXN2 expr inh
CCc1ccc(-c2nc(CSCC(=O)NCc3ccco3)c(C)o2)cc1	2µM*	-18.6%	0.398µM*	?	i	?
O=[N+]([O-])c1ccc(N2CCOCC2)cc1O	12.6%	-2.3%	14.2%	13.9%	?	7.7%
Cc1ccc(O)c(NC(=S)NC(=O)Cc2ccc(Cl)cc2)c1	11.2µM*	-22.7%	12.6µM*	-22.5%	i	-10.4%
OCC[C@@H]1C[C@H](O)[C@@H](O)[C@@]2(OCc3ccc4ccccc4c32)O1	nt	-5.2%	nt	-20.0%	i	7.6%
CC(=O)CC1c2cc(F)ccc2C=C(c2ccsc2)N1c1ccc(-c2ccc(C(N)=O)cc2)cc1 (centres undefined)	nt	nt	nt	nt	?	-38.8%
Cc1ccc(C(=O)NNC(=O)c2ccc(S(=O)(=O)N3CCCCC3)cc2)cc1	nt	-14.7%	nt	20.4%	i	-11.8%
Cc1cc(OCC(=O)Nc2ccc(-c3nc4cc(Cl)ccc4o3)cc2)cc(C)c1Cl	nt	-2.0%	nt	12.2%	i	-0.5%
COc1ccc(CNC(NC(=O)c2ccccc2)(C(F)(F)F)C(F)(F)F)cc1	10µM*	-24.5%	?	-11.0%	i	-4.9%
CNC(=S)Nc1ccc(C23CC4CC(CC(C4)C2)C3)cc1	1.26µM*	-12.7%	1.58µM*	?	i	-33.9%
Cc1oc(-c2ccc3c(c2)OCCO3)cc1C(=O)O	1.41µM*	-56.9%	0.891µM*	4.5%	?	7.08µM*
CCN1CCc2c(C#N)c(N3CCCCC3)nc(NCc3ccccc3)c2C1	9.1%	12.6µM*	?	22.4µM*	?	-31.0%
CCOC(=O)CNC(=O)C1COc2ccccc2O1 (centres undefined)	2.3%	17.2%	17.8%	28.1%	i	-14.3%
Cc1oc2ncn(CC(C)C)c(=O)c2c1C(=O)Nc1ccc(Cl)cn1	nt	-1.9%	nt	-2.7%	i	2.4%
Cc1ccc2c(c1)c1c(n2CC(O)CN2CCCCCC2)CCCC1 (centres undefined)	-5.0%	-40.7%	20.4%	-19.9%	?	-28.8%
Cc1cccc(NC(=S)Nc2ccccn2)c1	6.31µM*	-6.9%	0.501µM*	?	i	13.7%
C=CCn1c(-c2cccnc2)n[nH]c1=S	-9.4%	2.5%	12.9%	4.3%	i	11.2%
COc1ccc(-c2cc(=O)c3c(O)cc(O[C@@H]4O[C@H](CO[C@@H]5O[C@@H](C)[C@H](O)[C@@H](O)[C@@H]5O)[C@@H](O)[C@H](O)[C@@H]4O)cc3o2)cc1O	nt	nt	nt	nt	nt	5.1%
CCC1CN(CCNC(=O)C2CCCCN2C)Cc2cc(OC)ccc2O1 (centres undefined)	nt	nt	nt	nt	i	nt
CCN(CC(=O)Nc1ccc2c(c1)OCCO2)C(=O)CCc1ccccc1Cl	nt	-13.3%	nt	1.0%	i	-16.4%
Cc1cc(C)n(-c2nc3ccccc3nc2N2CCCC2)n1	-0.9%	10.5%	-16.9%	1.1%	i	14.3%
CC(C)C[C@H](NC(=O)[C@@H](NC(=O)c1cccc(-c2ccccc2)n1)[C@@H](C)O)B(O)O	nt	nt	nt	nt	nt	0.0611µM*
O=S(=O)(Nc1cc(Cl)ccc1-n1cncn1)c1ccccc1Cl	nt	-13.9%	nt	-1.7%	i	4.9%
CNC(=O)c1ccc(CN(C)C(=O)/C=C/c2ccc(S(=O)(=O)N3CCCCCC3)cc2)cc1	nt	7.08µM*	nt	-25.1%	i	nt
COc1ccc(OC)c(S(=O)(=O)Nc2cccc3c(O)cccc23)c1	nt	-46.7%	nt	-7.0%	i	-33.0%
C/C(=N\Nc1nc2ccc(Cl)cc2o1)c1ccccc1	?	1.6%	2.51µM*	-7.5%	i	31.0%
SMILES	Gal4-VP16 FLuc	HepG2 tox	RORgamma inh	TGFb inhibitor	ATXN viability	ATXN2 expr inh
Cc1c(N=C2NC(=O)/C(=C/c3ccc(O)cc3)S2)c(=O)n(-c2ccccc2)n1C	?	10µM*	5.01µM*	0.2%	?	3.7%
COc1cccc(NS(=O)(=O)c2ccc(Br)s2)c1	4.47µM*	-1.4%	3.55µM*	0.0%	i	9.3%
COc1ccccc1-c1noc(-c2ccc(NCc3ccco3)c([N+](=O)[O-])c2)n1	nt	-6.7%	nt	?	i	31.5%
COc1ccc(OC)c(S(=O)(=O)Nc2ccc(Oc3ccccc3)cc2)c1	6.31µM*	-25.6%	?	?	i	-19.9%
COc1ccc(-c2nc(-c3ccccn3)ncc2S(C)(=O)=O)cc1	7.7%	14.8%	-20.6%	-8.3%	i	8.6%[11.3 µM]
Cc1noc(C)c1-c1nc(Nc2ccc(F)cc2)c2ccccc2n1	1.5%	nt	19.2%	nt	nt	nt
CCN(CC)c1cc(C)c2cc(NC(=O)/C=C/c3ccccc3Cl)ccc2n1	nt	-80.5%	nt	?	nt	28.2µM*
C=CCn1c(-c2cc(OC)c(OC)c(OC)c2)n[nH]c1=S	?	8.7%	?	-2.8%	i	7.1%
Cc1ccc(N2CCN(C(=S)Nc3ccccc3C)CC2)cc1	?	-4.1%	10µM*	18.3%	i	4.7%
COc1ccc(Nc2c(-c3cccc(O)c3)nc3cnccn23)cc1	nt	-10.1%	nt	6.31µM*	i	5.5%
COc1cc(/C=N/NC(=O)C(=O)NCC2CCCO2)ccc1O (centres undefined)	1.3%	-0.2%	-2.9%	12.4%	i	-7.5%
COc1ccc(C(C(=O)Nc2ccc(C(C)C)cc2)N(C)C(=O)c2ccc(=O)[nH]c2)cc1 (centres undefined)	-1.8%	10.6%	17.8µM*	0.0%	i	-5.0%[11.3 µM]
S=c1[nH]ccn1-c1cccc(Cl)c1Cl	?	2.6%	7.94µM*	-8.1%	i	nt
COc1ccc(NC(=S)NCCSc2ccc(C)cc2)c(OC)c1	nt	-30.6%	nt	-10.7%	i	-2.6%
Cc1cccc(NC(=S)N/C(=N/S(=O)(=O)c2ccccc2)c2ccccc2)c1	?	5.6%	?	-2.4%	i	32.4%
CC1(C)CC(=O)C=C(C#CC2(O)CCCCC2)C1	nt	10µM*	nt	?	15.8µM*	?
COc1ccc(CC(N)c2csc(NC(=O)Nc3ccccc3Cc3ccccc3)n2)cc1 (centres undefined)	nt	22.4µM*	nt	?	?	?
COc1cccc(OCCn2cc(C=O)c3ccccc32)c1	-7.8%	-30.7%	40.7%	3.55µM*	i	-18.2%
CCCCCCn1c(=O)c2c(ncn2C)n(C)c1=O	nt	nt	nt	nt	i	7.6%
O=[N+]([O-])c1cc(C=Nc2ccc3ccccc3c2)ccc1Br	?	-46.0%	20µM*	-29.4%	?	-3.6%

Bioassay records as filed in PubChem BioAssay.
